40 molecules from PubChem BioAssay (Tox21) can be followed below.

Each structure is given as a SMILES string. A number with no mark means an inactive call. A call without a number means that no potency is given here. Activity calls are given as the source filed them. The call rests on the fitted dose curve.

The experiment in a line: G protein-coupled receptor (GPCR) small molecule agonists, calcium flux assay: HEK293 wild type cell line counter screen (AID 1920065). The settings on record: HEK293 WT calcium flux, fluorescence, agonist mode; series mostly up to 57.6 µM; activation: at the top concentration. The text has this: U.S. Tox21 Program National Center for Advancing Translational Sciences [NCATS] Division of Preclinical Innovation [DPI] U.S. Environmental Protection Agency [EPA] National Institutes of Environmental Health Sciences [NIEHS] National Toxicology Program [NTP] U.S. Food and Drug Administration [FDA] Assay overview: The increased intracellular calcium release that occurred upon G protein-coupled receptor (GPCR) activation led to the frequent use of calcium flux assays to detect GPCR activation. For the purpose of studying and screening compounds that may activate GPCR, receptor-overexpressing models were typically generated using Hek293 wild-type (WT) cells. In order to eliminate the compounds that may have induced calcium release for non-specific activation, a counter-assay utilizing calcium flux on Hek293 WT cells was performed. The data were formulated in order to serve as a control for any calcium flux detection utilizing Hek293 cells with either GPCR overexpression or gene modification. The procurement of Hek293 WT cells from ATCC. Fluorescence intensity can be utilized to determine the activation of the compound in a calcium flux assay. As a counter control, this cell line was utilized to screen the Tox21 10K compound library.
Assay Protocol Summary: Hek293 cells were dispensed at 1500cells/4uL/well in 1536-well black wall/clear bottom plates using a multidrop dispenser. After the assay plates were incubated at a 37 C/5% CO2 incubator for 18 hours, 4 uL of Calcium Dye Solution was added to each well. The plates were incubated at 37 C for 1 hour. For agonist mode, 23 nL of compounds dissolved in DMSO, positive control (ATP) or DMSO only was transferred to the assay plate by a pin tool station. The fluorescence intensity in the plates was measured using FDSS 7000EX kinetic plate reader with a filter set of Ex/Em=480/540 for 3 min at 1 sec intervals. Each test compound was measured at 15 concentrations and in triplicates.
Background: Calcium flux is commonly read through the fluorescence of an indicator in the cells.
As to `CCCCCCCC[N+](C)(CCCCCCCC)CCCCCCCC`, the Potency entry was “inactive”.

`CCCCN(CC)C(=O)SCCC`: the Potency entry was “inactive”.

As to `Clc1ccc(C(c2ccc(Cl)cc2)C(Cl)(Cl)Cl)cc1`, the Potency entry is “inactive”.

As to `OCCSSCCO`, the “activation” value was 1.34%.

For the molecule `COC(=O)NS(=O)(=O)c1ccc(N)cc1`, the Potency result is “inactive”.

With `CCCCN(CCCCO)N=O`, the “activation” value was 0.642%.

For `Cc1ccc([N+](=O)[O-])cc1C`, the Potency result is “inactive”.

Turning to `CCCOC(=O)c1cncn1C(C)c1ccccc1` (stereo not given), the “activation” value is -0.231% [at 26.5 µM].

Take `NC(=S)c1c(Cl)cccc1Cl`: the “activation” value was -1.28%.

On to `O=C(O)COc1ccccc1`, for which the Potency result was “inactive”.

Turning to `CC(COc1ccc(Oc2ccccc2)cc1)Oc1ccccn1` (stereo not given), the “activation” value was -0.458%.

Take `Nc1ccc(Cl)cc1`: the Potency result is “inactive”.

In the case of `CN1C(=O)CN=C(c2ccccc2)c2cc(Cl)ccc21`, the Potency result was “inactive”.

Turning to `ClCCBr`, the Potency entry is “inactive”.

As for `O=NN1CCCCCCC1`, the Potency result was “inactive”.

Take `S=c1[nH]c2ccccc2[nH]1`: the Potency result is “inactive”.

For `O=C1C2CC=CCC2C(=O)N1SC(Cl)(Cl)Cl` (stereo not given), the “activation” value is -0.194%.

In the case of `Sc1ccccc1`, the Potency entry was “inactive”.

Consider `O=C1C2(Cl)C3(Cl)C4(Cl)C(Cl)(Cl)C5(Cl)C3(Cl)C1(Cl)C5(Cl)C24Cl` (stereo not given), for which the Potency result is “inactive”.

For the molecule `CC[N+](CC)(CC)CC`, the Potency result was “inactive”.

`Clc1ccc(C(Cl)(Cl)Cl)cn1`: the “activation” value was -0.0271%.

For `O=C/C=C/c1ccco1`, the “activation” value was 0.397%.

For `COc1nc(NC(C)C)nc(NC(C)C)n1`, the Potency result is “inactive”.

For the molecule `COCC(=O)N(c1c(C)cccc1C)[C@H](C)C(=O)OC`, the “activation” value is 0.197%.

Consider `CNC(=O)O/N=C/C(C)(C)S(C)(=O)=O`, for which the Potency result was “inactive”.

In the case of `C[C@H]1CCCC(=O)CCC/C=C/c2cc(O)cc(O)c2C(=O)O1`, the Potency entry was “inactive”.

As to `CCCSC(=O)Cl`, the “activation” value was 0.179%.

For `Oc1ccc(Cl)c(Cl)c1`, the “activation” value was -0.338%.

In the case of `Clc1cccc(C(Cl)(Cl)Cl)n1`, the Potency entry is “inactive”.

As for `CCCCN(CCCC)N=O`, the Potency entry is “inactive”.

As for `CCCCCCCCCBr`, the “activation” value was 0.0255%.

Consider `Cc1ccc(N)cc1C`, for which the “activation” value is 0.611%.

As for `N#CCCCl`, the Potency entry is “inactive”.

Regarding `N#Cc1ccccc1N`, the “activation” value was -0.538%.

In the case of `CCC(C)(C#N)N=NC(C)(C#N)CC` (stereo not given), the “activation” value was 1.72%.

In the case of `CC(=O)/C=C/c1ccccc1`, the Potency result was “inactive”.

With `CCC(C)n1c(=O)[nH]c(C)c(Br)c1=O` (stereo not given), the “activation” value is -0.935%.

Take `Sc1ccccc1Cl`: the “activation” value is 1.36% [at 26.5 µM].

`C[C@@H]1O[C@@H](O[C@H]2C[C@@H](O)[C@]3(CO)[C@H]4[C@H](O)C[C@]5(C)[C@@H](C6=CC(=O)OC6)CC[C@]5(O)[C@@H]4CC[C@]3(O)C2)[C@H](O)[C@H](O)[C@H]1O`: the Potency result is “inactive”.

`O=[N+]([O-])c1cccc2ccccc12`: the Potency result was “inactive”.
